This passage reports activation results from PubChem BioAssay AID434939 (The Scripps Research Institute Molecular Screening Center, 2010).

Each structure is given as a SMILES string. The whole screen tested about 2,300 compounds, of which about 2,000 (87%) were called active. Rule as the data show it: active = activation above about 11%; inactive = the rest. The set was probably picked from earlier hits. Only a sample is shown.

The target of the experiment is Nuclear receptor subfamily 1 group I member 2 (Homo sapiens) (UniProt O75469). Nature of the experiment: human PXR activators, counter-screen for AHR activator project, cell-based, luciferase luminescence (AID 434939).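 Also: human hepatoma DPX-2 cells expressing full-length human PXR; 0% = DMSO and 100% = reference agonist.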 The following applies: cell-based PXR reporter, at 11.6 µM, active compounds read high. For orientation: The purpose of a counterscreen is to sort out artefacts and off-target activity.
Nuclear receptor subfamily 1 group I member 2 (Homo sapiens), sequence (O75469 whole entry, looked up): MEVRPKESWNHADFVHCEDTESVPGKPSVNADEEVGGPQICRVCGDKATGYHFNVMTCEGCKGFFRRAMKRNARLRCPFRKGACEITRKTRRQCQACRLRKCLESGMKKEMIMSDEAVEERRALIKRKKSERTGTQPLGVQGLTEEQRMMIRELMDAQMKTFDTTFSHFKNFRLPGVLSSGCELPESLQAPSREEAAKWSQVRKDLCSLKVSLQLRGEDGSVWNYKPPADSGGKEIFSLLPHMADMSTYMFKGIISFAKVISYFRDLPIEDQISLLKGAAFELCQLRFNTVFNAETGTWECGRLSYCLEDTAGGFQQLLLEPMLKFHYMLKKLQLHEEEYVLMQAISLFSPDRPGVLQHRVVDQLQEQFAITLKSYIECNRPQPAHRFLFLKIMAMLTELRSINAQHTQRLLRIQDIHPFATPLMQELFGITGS
For `COc1cccc(OC)c1C(=O)Nc1ccc(N2CCCCC2)cc1`, the activation is 53.1% (active). To `Cn1c(C(=O)NCCc2ccsc2)cc2c(=O)n(C)c3ccccc3c21` belongs 75.7% (active); to `COc1ccccc1Nc1ncnc2c1oc1ccccc12`, 21.1% (active); to `Cc1ccnc(NC(=O)c2ccc(Cl)c([N+](=O)[O-])c2)c1`, 42.9% (active). The result for `O=C(Nc1cccc(Br)c1)c1ccc2snnc2c1` reads 22.9% (active). To `CSc1ncccc1C(=O)Nc1nc2ccc(F)cc2s1` belongs 11.7% (active).

Consider `COc1ccc(Nc2nc(-c3ccccc3)cs2)cc1`, for which the activation is 12.8% (active). To `CCc1nc(Nc2ccc3nccnc3c2)c2oc3ccccc3c2n1` belongs 45% (active); to `Cc1nn(-c2ccccc2)c2[nH]c(C(F)(F)F)cc(=O)c12`, 25.8% (active). To `CCn1c2ccccc2c2cc(NC(=O)C/C(C)=N/NC(=O)c3ccccc3N)ccc21` belongs 45.7% (active); to `COc1cccc(-c2nc3cc(C)ccc3o2)c1`, 31.3% (active). To `CCN(CC)C(=O)Oc1ccc(Br)cc1C(=O)Nc1ccc(F)c(Cl)c1` belongs 176% (active). For the compound `Cc1cc(O)c(C(=O)/C=C/c2c(F)c(F)c(F)c(F)c2F)c(=O)o1`, the activation is 23.8% (active). The result for `Cc1ccc(Cl)cc1NC(=O)C1CCCN(c2cnccn2)C1` (stereo unspecified) reads 41.2% (active). The result for `C=CCNC(=O)CSc1nc2sc(C)c(C)c2c(=O)[nH]1` reads 16.4% (active); that for `NC(=O)Nc1ccccc1C(=O)NCCc1ccccc1`, 18.7% (active); that for `CN(C)c1nc(Nc2ccc(Cl)c(Cl)c2)nc(N(C)C)n1`, 23.1% (active). As to `CNC(=O)c1ccc2nc(NC(C)=O)sc2c1`, the activation is 9.52% (inactive). For the compound `CC(=O)Nc1ccc(-c2nc3ccccc3o2)cc1`, the activation is 10.9% (active).

In the case of `CCOC(=O)c1nc(-c2ccc3c(c2)OCO3)[nH]c1C`, the activation is 34.2% (active). To `CC1Cc2ccccc2N1C(=O)CSc1nnc(C2CC2)n1C` (stereo unspecified) belongs 80.9% (active); to `N#C/C(=C(/O)COc1cccc2ccccc12)c1nc2ccccc2[nH]1`, 29.3% (active). To `CCOC(=O)N1CCN(C(=O)c2cc3c(-c4ccc(Cl)cc4)nn(C)c3s2)CC1` belongs 48.9% (active); to `Cc1nn(Cc2ccc(Cl)cc2)c(Cl)c1/C=N/NC(=O)c1cccnc1`, 39.9% (active); to `COc1ccc(Nc2nnc(C)c3ccccc23)cc1`, 73.7% (active). Turning to `Cc1ccc(-c2nc(C#N)c(NCCCn3ccnc3)o2)cc1`, the activation was 34.4% (active). To `Cc1cccc(Nc2nc(-c3ccccc3)cs2)n1` belongs 25.5% (active); to `Cc1nnc(NC(=O)/C=C/c2ccco2)s1`, 36.6% (active). To `CCNC(=S)N1CCC(c2nc3cc(C)c(C)cc3[nH]2)CC1` belongs 21.2% (active); to `Brc1ccc(C2CC(c3ccccc3)=Nc3ccccc3N2)cc1` (stereo unspecified), 39.7% (active).

In the case of `NNc1nc2c(Cl)cccc2s1`, the activation is 8.29% (inactive). To `Cc1nn2c3cc(N4CCOCC4)ccc3nc2c2ccccc12` belongs 63.2% (active). To `Brc1ccc(-c2noc(-c3ccccc3)n2)o1` belongs 20.2% (active).

Regarding `CCOC(=O)c1ccc2[nH]c3c(c2c1)CCCC3NC=O` (stereo unspecified), the activation was 5.7% (inactive). The result for `CN(C)S(=O)(=O)Oc1ccccc1C(=O)Nc1ccccc1Cl` reads 82.8% (active). To `O=C(CC1Nc2ccccc2NC1=O)Nc1ccccc1` (stereo unspecified) belongs 26.3% (active). The result for `OCCNc1nc(Nc2ccc(Cl)c(Cl)c2)nc2ccccc12` reads 13.8% (active). Regarding `Cn1cc(Cl)c(C(=O)NNC(=S)Nc2cccc(Cl)c2)n1`, the activation is 22.8% (active). The result for `O=C(Nc1ccc(Cl)cn1)c1cnn2cccnc12` reads 35.9% (active). On to `COc1cccc(-n2c(SCC(=O)NC3CCCCC3)nc3n[nH]c(C)c3c2=N)c1`, for which the activation was 160% (active). For `O=C(Nc1ccc(OC(F)(F)F)cc1)c1ccc2c(c1)no[n+]2[O-]`, the activation is 0.82% (inactive). The result for `COc1ccc(C2NC(=O)c3ccccc3N2)cc1` (stereo unspecified) reads 6.29% (inactive). The result for `O=C(CSc1cccc2cccnc12)N/N=C/c1cccnc1` reads 10.2% (active); that for `O=C(Nc1cc(S(=O)(=O)Nc2ccc(Cl)cc2)ccc1O)c1ccc(F)cc1F`, 38.8% (active). For `O=C(CCCCn1c(=O)[nH]c2ccccc2c1=O)NCc1ccc2c(c1)OCO2`, the activation was 37.2% (active). To `Nc1[nH][nH]c(=O)c1N=Nc1ccc2c(c1)OCO2` belongs 11.2% (active). The result for `Cc1nc2sc(C(=O)c3ccccc3)c(N)c2c2c1CCCC2` reads 69.6% (active); that for `COc1ccccc1N1CCN(C(=O)c2cc3c(-c4ccc(Cl)cc4)nn(C)c3s2)CC1`, 39.5% (active); that for `CCSc1ccccc1C(=O)Nc1ccc2c(c1)OCO2`, 143% (active). The result for `O=C(Nc1ccc(-c2csc(Nc3cccc(C(F)(F)F)c3)n2)cc1)c1cccc(C(F)(F)F)c1` reads 5.47% (inactive); that for `O=C(Nn1c(-c2ccc(Cl)cc2)nc2ccccc2c1=O)c1cccnc1Cl`, 14.3% (active). As to `Cc1cccc(NC(=O)Nc2ccc3c(c2)OCO3)n1`, the activation is 46.3% (active). On to `COc1cc(NC(=O)c2ccc(-c3csc(C)n3)cc2)c(OC)cc1Cl`, for which the activation was 20.9% (active). Consider `COc1ccc(C(=O)Nc2ccccc2C(=O)N/N=C/c2ccccc2OC)cc1`, for which the activation is 28% (active).

For `CCC(C)NCC(=O)Nc1ccc([N+](=O)[O-])cc1C(=O)Nc1ccccc1F` (stereo unspecified), the activation is 40.5% (active). As for `O=C(Cn1c(NCCO)nc2ccccc21)c1ccc(Cl)cc1Cl`, the activation was 31.4% (active). The result for `CCCCC(=O)Nc1ccc(C(=O)Nc2cc(C(F)(F)F)ccc2Cl)cc1` reads 15.4% (active); that for `O=C(N/N=C/c1c[nH]c2ccccc12)c1cc2ccccc2o1`, 7.59% (inactive). For `c1cnc(N2CCN(c3ccc4ccccc4n3)CC2)nc1`, the activation is 36.7% (active). With `Cc1ccnc(-n2sc3ccccc3c2=O)n1`, the activation was 25.7% (active).

Regarding `O=C(Nc1ccc(C(F)(F)F)cc1)c1cccc(-n2cnnn2)c1`, the activation was 16.3% (active).

For the compound `Cc1ccc(NC(=O)NNC(=O)c2sccc2-n2cccc2)cc1`, the activation was 27% (active). The result for `COc1ccc(NC(=O)c2ccco2)cc1NC(=O)c1ccc(C#N)cc1F` reads 14.9% (active).

Consider `COc1ccc(OC)c(-c2csc(-c3cccs3)n2)c1`, for which the activation is 21.7% (active). To `CSc1ccc(C#N)cc1NC(=O)c1ccc(Cl)cc1` belongs 18.5% (active); to `C/C(=N\NC(=O)CNc1cccc2ccccc12)c1ccc(Br)s1`, 13.8% (active); to `CC(C(=O)N=Nc1c(O)n(C)c2ccc(Br)cc12)n1cnc2ccccc2c1=O` (stereo unspecified), 60% (active). The result for `O=C(Nc1ccc(C2CC2(Cl)Cl)cc1)c1cccc([N+](=O)[O-])c1` (stereo unspecified) reads 19.2% (active). Take `C/C(CC1CC(C)(C)OC1=O)=N/Nc1nc(-c2ccccc2)cs1` (stereo unspecified): the activation is 189% (active).

As to `CCn1c(NC(=O)c2nn(C)cc2Br)nc2ccccc21`, the activation is 22.6% (active).

Turning to `CC(C)C(=O)Nc1c(C(=O)c2ccc(F)cc2)oc2ccccc12`, the activation was 25.4% (active). Consider `S=c1nc2ccccc2c2nc(-c3cccnc3)[nH]n12`, for which the activation is 24.9% (active). The result for `O=C(NC1CC1)C1=C[C@H](c2c[nH]c3ccccc23)C[C@H](OCc2ccc(CO)cc2)O1` reads 22.2% (active); that for `Cc1cc(N2CCOCC2)nc(-c2ccc(Br)cc2)n1`, 43.3% (active); that for `Cc1cccc(N=Nc2c(O)[nH]c3ccc(F)cc23)c1`, 16.1% (active). The result for `CC(C)n1cnc2c(Nc3cccc(Cl)c3)nc(N(CCO)CCCO)nc21` reads 255% (active); that for `Cn1c(SCC(=O)c2ccccc2)ncc(C(=O)Nc2ccc(F)cc2)c1=O`, 13.1% (active); that for `Brc1ccc(C2=CC(c3ccco3)n3ncnc3N2)cc1` (stereo unspecified), 15% (active). To `O=C(Nc1cccc(Cl)c1)C1CCCN(c2cnccn2)C1` (stereo unspecified) belongs 29.6% (active); to `Cc1csc(NC(=S)Nc2cccc(Cl)c2)n1`, 21.6% (active).

As to `COc1cc(/C=N/N=C(\N)c2nonc2N)cc(OC)c1OC`, the activation is 14.7% (active). To `CCn1ccnc1CN(C)Cc1nc(-c2ccc3c(c2)OCO3)no1` belongs 37.5% (active); to `Cn1nc(-c2ccc(Cl)cc2)c2cc(C(=O)NCc3ccco3)sc21`, 26.7% (active); to `Cc1ccc(NC(=O)Nc2cccnc2)cc1`, 19.7% (active).

For `COc1ccccc1NC(=O)C1=C(C)NC2=C(C(=O)CCC2)C1c1ccc(C)o1` (stereo unspecified), the activation is 111% (active). The result for `O=C(Cn1cncn1)N/N=C/c1c2ccccc2cc2ccccc12` reads 13.7% (active). To `COCCNc1nc(-c2ccccc2)nc2c1oc1ccccc12` belongs 28.9% (active).

As to `Cc1cccc(NC(=O)c2ccc3ccccc3n2)n1`, the activation is 20.3% (active).

Turning to `Cc1noc(C)c1/C=N/Nc1ccc2ccccc2n1`, the activation is 25.9% (active).

Turning to `C/C(=N/NC(=S)Nc1ccccc1)c1ccc2c(c1)OCO2`, the activation was 76.5% (active). The result for `O=C(CSc1ccccn1)Nc1nc2c(ccc3ccccc32)s1` reads 21.9% (active). In the case of `COc1cc2ccccc2cc1C(=O)Nc1ccc(N2CCOCC2)cc1`, the activation was 30.4% (active). The result for `Cc1c(C(=O)NCC(c2ccco2)N2CCCC2)oc2ccc(Cl)cc12` (stereo unspecified) reads 56.2% (active). To `COc1cc(CNCc2ccc3c(c2)OCO3)c([N+](=O)[O-])cc1OC` belongs 36.7% (active).

Consider `S=c1[nH]nc(-c2cc(-c3ccsc3)n[nH]2)n1-c1ccccc1`, for which the activation was 13.7% (active). To `COc1ccc2nc(Nc3nc(-c4ccncc4)cs3)sc2c1` belongs 38.6% (active). Consider `CC(C)n1ncc2c(C(=O)Nc3ccc(CC#N)cc3)cc(C3CC3)nc21`, for which the activation is 48.4% (active). In the case of `C(=N\Nc1ccc2ccccc2n1)/c1ccc2c(c1)OCO2`, the activation is -10.5% (inactive). Take `CCOc1ccccc1NC(=O)c1cccnc1`: the activation is 24.9% (active). As for `O=C(NCCCn1ccnc1)c1cc(-c2ccccc2)on1`, the activation is 41.3% (active). In the case of `C=CCOc1c(Br)cc(/C=N\n2nnnc2N)cc1OC`, the activation is 78.1% (active).
